Results filed as inconclusive are left out. Active and inactive are the calls of the source. Unless noted, calls follow the shape of the dose curve; as a rule, active = well fitted curve in the direction sought with a large enough effect in the repeat runs; inconclusive = weak or mixed curves; inactive = no such curve, though single readings can be large; an effect the other way counts as inactive or inconclusive.
Key:
[1] = A CellTox Green Cytotoxicity Assay to monitor cytotoxicity in HepG2 cells - 8 hour (AID 1224890); also: nearly all actives have a fitted effect of over 45% in size
Procedure, shortened: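 HepG2, 600 cells/well premixed w/ CellTox Green; 5 h settle, 37 C/5% CO2; pintool cpd add (DMSO); 37 C, 40 h; fluorescence read at 0, 8, 16, 24, 32, 40 h.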

[2] = qHTS assay to identify small molecule antagonists of the estrogen receptor alpha (ER-alpha) signaling pathway using the BG1 cell line in the presence of 0.1 nM 17-beta-estradiol - cell viability counter screen (AID 1259241); also: nearly all actives have a fitted effect of over 40% in size
Procedure, shortened: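 Following 5 days in phenol red-free medium with charcoal-stripped serum, VM7Luc4E2 cells received test compounds alongside 0.1 nM 17beta-estradiol (final) at 37C for 22 hr. Live cells were then quantified via protease-substrate fluorescence.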

[3] = qHTS assay to identify small molecule antagonists of the androgen receptor (AR) signaling pathway using the MDA cell line in the presence of 0.5 nM R1881 - cell viability counter screen (AID 1259242); also: nearly all actives have a fitted effect of over 45% in size
Procedure, shortened: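 Live-cell protease fluorescence, CellTiter-Fluor, 30 min at 37C. Cells: MDA-kb2, 3,000/well, preincubated 5 hr. Compounds plus 0.5 nM R1881 final, 16 hr, 37C, 0% CO2.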

[4] = molecular target: Estrogen receptor (Homo sapiens) (UniProt P03372); assay: qHTS assay to identify small molecule antagonists of the estrogen receptor alpha (ER-alpha) signaling pathway using the BG1 cell line in the presence of 0.1 nM 17-beta-estradiol (AID 1259244); also: nearly all actives have a fitted effect of over 50% in size
Estrogen receptor (Homo sapiens), sequence (P03372 whole entry, looked up): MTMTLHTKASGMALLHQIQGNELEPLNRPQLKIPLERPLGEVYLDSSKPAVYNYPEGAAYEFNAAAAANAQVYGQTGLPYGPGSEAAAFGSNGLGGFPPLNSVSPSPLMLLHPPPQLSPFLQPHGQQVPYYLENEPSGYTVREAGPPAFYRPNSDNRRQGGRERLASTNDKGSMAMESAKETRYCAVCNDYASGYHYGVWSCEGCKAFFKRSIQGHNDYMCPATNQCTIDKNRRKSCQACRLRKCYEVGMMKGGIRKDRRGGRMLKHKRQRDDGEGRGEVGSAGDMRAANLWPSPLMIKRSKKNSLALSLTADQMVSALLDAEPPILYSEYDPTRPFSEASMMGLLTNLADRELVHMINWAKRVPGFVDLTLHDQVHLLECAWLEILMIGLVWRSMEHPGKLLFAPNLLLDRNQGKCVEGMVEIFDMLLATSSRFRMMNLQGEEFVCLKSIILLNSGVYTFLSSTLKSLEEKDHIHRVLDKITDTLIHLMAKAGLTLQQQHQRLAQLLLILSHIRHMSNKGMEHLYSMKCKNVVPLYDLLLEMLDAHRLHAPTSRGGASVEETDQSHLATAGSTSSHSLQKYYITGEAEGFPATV
Procedure, shortened: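 Luminescence after ONE-Glo (30 min, room temperature) measured ERE-luciferase activity in VM7Luc4E2 cells treated 22 h with compound and 0.1 nM final 17beta-estradiol as stimulator.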

[5] = qHTS assay to identify small molecule HDAC inhibitors (AID 1259364); also: potency is read from the fitted curve at half-maximal effect;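 also: wild-type HCT-116 cells with endogenous class I/II HDAC activity; nearly all actives have a fitted effect of over 45% in size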; as to activity change, negative = inhibition: top concentration of the series differs between compounds
Procedure, shortened: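 HCT-116 (wild type), 1,500 cells/well, overnight; compound 2 hr 37C 5% CO2; HDAC-Glo I/II reagent 30 min RT; luminescence readout.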

[6] = qHTS assay to identify small molecule HDAC inhibitors - cell viability counter screen (AID 1259365); also: series mostly up to about 92 µM; nearly all actives have a fitted effect of over 50% in size
Procedure, shortened: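 HCT-116 wild-type, overnight attachment; 2hr drug exposure, 37C; CellTiter-Glo luminescent ATP readout after 30min RT.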

[7] = qHTS assay to identify small molecule agonists of the sonic hedgehog signaling (Shh) pathway - cell viability counter screen (AID 1259366); also: nearly all actives have a fitted effect of over 50% in size
Procedure, shortened: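 Compounds in DMSO were pin-transferred onto 3T3 Gli1-Luc cells that had settled 4hr; plates then stood 24hr at 37C and 5% CO2. One hour before the end, CellTiter-Fluor was added and fluorescence recorded.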

[8] = qHTS assay to identify small molecule antagonists of the sonic hedgehog signaling (Shh) pathway - cell viability counter screen (AID 1259367); also: nearly all actives have a fitted effect of over 55% in size
Procedure, shortened: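 Conditioned medium drove Shh signaling in 3T3 Gli1-Luc cells exposed to compounds at 37C and 5% CO2. Viability was determined from CellTiter-Fluor fluorescence, with reagent incubated 1 hr after 23 hr of treatment.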

[9] = qHTS assay to identify small molecule phospholipidosis (PLD) inducers (AID 1259344; active = well fitted curve in the direction sought with a large enough effect; an effect the other way counts as inactive or inconclusive)
Procedure, shortened: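 After 4 h attachment on collagen I, HepG2 cells were dosed with compound alongside LipidTOX Red, kept 24 h at 37 C, fixed, and imaged for lamellar phospholipid pits.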
% is scaled to controls: 0 for no effect and ±100 for the full control effect.

CC(C)(O)C#CC(C)(C)O
inactive: Potency [1] | outcome [2] | Potency [3] | outcome [4] | Potency [5] | outcome [6] | Potency [7] | Potency [8]

N=C(N)c1ccc2cc(OC(=O)c3ccc(N=C(N)N)cc3)ccc2c1
active: Potency [5] 59.6 nM
inactive: Potency [1] | outcome [2] | Potency [3] | outcome [4] | Potency [9] | outcome [6] | Potency [7] | Potency [8]

Cc1cc(O)cc2c1O[C@](C)(CCC[C@H](C)CCC[C@H](C)CCCC(C)C)CC2
inactive: Potency [1] | outcome [2] | Potency [3] | outcome [4] | Potency [9] | Potency [5] | outcome [6] | Potency [7] | Potency [8]

Cc1c(O)cccc1O
inactive: Potency [1] | outcome [2] | Potency [3] | outcome [4] | Potency [5] | outcome [6] | Potency [7] | Potency [8]

NC(=O)Nc1ccccc1
inactive: Potency [1] | outcome [2] | Potency [3] | outcome [4] | Potency [5] | outcome [6] | Potency [7] | Potency [8]

Cc1sccc1Br
inactive: Potency [1] | outcome [2] | Potency [3] | outcome [4] | Potency [5] | outcome [6] | Potency [7] | Potency [8]

COC(=O)NN
inactive: Potency [1] | outcome [2] | Potency [3] | outcome [4] | Potency [5] | outcome [6] | Potency [7] | Potency [8]

CC(C)NCCCC1(C(N)=O)c2ccccc2-c2ccccc21
inactive: Potency [1] | outcome [2] | Potency [3] | outcome [4] | Potency [5] | outcome [6] | Potency [7] | Potency [8]

CC1=CC(C)C(C=O)CC1 (stereo not drawn)
inactive: Potency [1] | outcome [2] | Potency [3] | outcome [4] | Potency [5] | outcome [6] | Potency [7] | Potency [8]

C=CCS(=O)(=O)O
inactive: Potency [1] | outcome [2] | Potency [3] | outcome [4] | Potency [5] | outcome [6] | Potency [7] | Potency [8]

CCc1nccnc1CC
inactive: cytotoxicity increase [1] 4% [at 15.8 µM] | activity change, negative = cytotoxicity [2] -0.0848% [at 19 µM] | viability change, negative = cytotoxic [3] 6.4% [at 19 µM] | activity change, negative = inhibition [4] 2.66% [at 19 µM] | activity change, negative = inhibition [5] 0.718% [at 19 µM] | activity change, negative = cytotoxicity [6] 0.191% [at 19 µM] | viability change, negative = cytotoxic [7] 3.6% [at 19 µM] | Potency [8]

CC/C=C\CCOC(C)=O
inactive: Potency [1] | outcome [2] | Potency [3] | outcome [4] | Potency [5] | outcome [6] | Potency [7] | Potency [8]

C=C[Si](OC(=C)C)(OC(=C)C)OC(=C)C
inactive: Potency [1] | outcome [2] | Potency [3] | outcome [4] | Potency [5] | outcome [6] | Potency [7] | Potency [8]

CC(C)(C)NCCNC(C)(C)C
inactive: Potency [1] | outcome [2] | Potency [3] | outcome [4] | Potency [5] | outcome [6] | Potency [7] | Potency [8]

CN1CCC(=C2c3ccccc3CC(=O)c3sccc32)CC1
inactive: Potency [1] | outcome [2] | Potency [3] | outcome [4] | Potency [5] | outcome [6] | Potency [7] | Potency [8]

CCCCCCCCCCCCCCCCC
inactive: Potency [1] | outcome [2] | Potency [3] | outcome [4] | Potency [5] | outcome [6] | Potency [7] | Potency [8]

O=C1CCCN1C1CCCCC1
inactive: Potency [1] | outcome [2] | Potency [3] | outcome [4] | Potency [5] | outcome [6] | Potency [7] | Potency [8]

CCCCCCCCCCCCCC=O
inactive: cytotoxicity increase [1] 5.89% [at 6.97 µM] | activity change, negative = cytotoxicity [2] 4.83% [at 8.39 µM] | viability change, negative = cytotoxic [3] -0.255% [at 8.39 µM] | activity change, negative = inhibition [4] 5.09% [at 8.39 µM] | activity change, negative = inhibition [5] -0.0684% [at 8.39 µM] | activity change, negative = cytotoxicity [6] 1.26% [at 8.39 µM] | viability change, negative = cytotoxic [7] 5.21% [at 8.39 µM] | viability change, negative = cytotoxic [8] 0.0972% [at 8.39 µM]

COCCCOCCCOC
inactive: Potency [1] | outcome [2] | Potency [3] | outcome [4] | outcome [6] | Potency [7] | Potency [8]
